Sampled rows, rich in hits. Any-hit rate of the full collection: about 4.1%.
Peg3 prom inh: Peg3 promoter-driven luciferase inhibitors, primary screen, cell-based, HeLa, luciferase luminescence. HeLa PEG-Prom luciferase reporter, overnight. inhibition, % at 20 µM. 1.7% of 360,000 active. AID 588405, 2011;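 active means inhibition of at least 50% at 20 µM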
TROY NFkB inh: inhibitors of TROY-driven NF-kB signaling, primary screen, Q293 LMP1-TROYcd cells, NF-kB luciferase, uHTS. Q293 LMP1-TROYcd NF-kB luciferase reporter, 4 h. inhibition, % at 10 µM. 0.98% of 360,000 active. AID 1347056, 2019;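 active means compounds whose plate-normalised and pattern-corrected inhibition of the luciferase reporter signal at the single screening dose is 50% or more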
LMP1 NFkB inh: EBV LMP1-driven NF-kappaB luciferase reporter inhibitors, primary screen, cell-based, luminescence, single point. 0.69% of 350,000 active. AID 504558, 2011. inhibition, % at 12.5 µM. LMP1-induced NF-kappaB luciferase reporter cells; in the data active means inhibition above about 41%; inconclusive means no clear call, values can overlap the other calls;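 further: 0% = neutral control wells and 100% = reference inhibitor control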
Shn3 3UTR inh: reduction of Shn3 3'UTR firefly luciferase signal, primary screen, Schnurri-3 inhibitor project, cell-based, Clone20 osteoblasts, set 2; 0.52% of 360,000 active; inhibition, % at 12.5 µM; Clone20 osteoblast Shn3 3'UTR firefly luciferase, 24 h;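 active means mean inhibition of at least 75% with every replicate also reaching 75%; inconclusive means mean inhibition at least 75% but some replicate below; inactive means mean inhibition below 75%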;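 further: 0% = median of neutral control wells and 100% = pilot-screen positive control compound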
TWEAK-Fn14 inh: inhibitors of TWEAK-Fn14 signaling, primary screen, luciferase reporter cells, uHTS; TWEAK-stimulated Fn14 reporter cells, luciferase luminescence, 8 h; inhibition, % at 10 µM; 2% of 360,000 active; in the data active means inhibition above about 50%
MITF TRPM1 inh: inhibitors of MITF-dependent TRPM1 promoter reporter, primary screen, cell-based, SK-MEL-5, single point, luciferase; SK-MEL-5 TRPM1 promoter luciferase, 24 h; inhibition, % at 12.5 µM; 0.83% of 330,000 active; AID 488899, 2010;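 active means mean inhibition across replicates of 60% or more, whatever share of single replicates reaches that level; inconclusive means some that reach 60%, reason not given; inactive means mean inhibition across replicates below 60%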
The depositor's hits bear a star.

Results for COc1ccccc1C1CCN(c2cc(O)ccc2[N+](=O)[O-])CC1 ?
Peg3 prom inh: 15; TROY NFkB inh: 57*; LMP1 NFkB inh: -4; Shn3 3UTR inh: -6; TWEAK-Fn14 inh: -9; MITF TRPM1 inh: -6

What do the screens show for `O=C(C1=NN[C@@H]2C(=O)N(Cc3ccccc3)C(=O)[C@H]12)c1ccc([N+](=O)[O-])cc1`?
Peg3 prom inh: -9; TROY NFkB inh: 3; LMP1 NFkB inh: -1; Shn3 3UTR inh: -20; TWEAK-Fn14 inh: 22; MITF TRPM1 inh: -3

How did CSc1cc(-c2ccc(Cl)cc2)n(Cc2ccccc2)c(=O)c1C#N do in these assays?
Peg3 prom inh: 54*; TROY NFkB inh: -2; LMP1 NFkB inh: -13; Shn3 3UTR inh: 40; TWEAK-Fn14 inh: 10; MITF TRPM1 inh: 10

How did COc1cccc(C(=O)Nc2ccc(NC(=O)C(C)(C)C)cn2)c1 do in these assays?
Peg3 prom inh: -14; TROY NFkB inh: 65*; LMP1 NFkB inh: 37; Shn3 3UTR inh: -21; TWEAK-Fn14 inh: 75*; MITF TRPM1 inh: -2

What do the screens show for `Cc1ccnc(NC(=O)Nc2ccc(Br)cc2Cl)c1`?
Peg3 prom inh: -187; TROY NFkB inh: 37; LMP1 NFkB inh: 48*; Shn3 3UTR inh: -45; TWEAK-Fn14 inh: 43; MITF TRPM1 inh: -14

Results for CN(C)c1ccc(C(=O)c2ccccc2)cc1 ?
Peg3 prom inh: -209; TROY NFkB inh: -22; LMP1 NFkB inh: -20; Shn3 3UTR inh: -44; TWEAK-Fn14 inh: -4; MITF TRPM1 inh: -71

Results for CCOc1ccc(CNC(=O)C2CCCN(S(C)(=O)=O)C2)cc1OC (stereo not drawn) ?
Peg3 prom inh: 12; TROY NFkB inh: -14; LMP1 NFkB inh: 1; Shn3 3UTR inh: -7; TWEAK-Fn14 inh: 92*; MITF TRPM1 inh: 18

Results for COC(=O)c1ccccc1NC(=S)NC(=O)c1cccc2ccccc12 ?
Peg3 prom inh: -1; TROY NFkB inh: 27; LMP1 NFkB inh: 6; Shn3 3UTR inh: 22; TWEAK-Fn14 inh: 60*; MITF TRPM1 inh: -4

How did Cc1cnc(NC(=O)c2cc3c(s2)CCCC3)s1 do in these assays?
Peg3 prom inh: 6; TROY NFkB inh: 57*; LMP1 NFkB inh: 24; Shn3 3UTR inh: 27; TWEAK-Fn14 inh: 86*; MITF TRPM1 inh: 8

Results for O=C(O)c1ccc(-c2ccc(-c3ccccc3)cc2)s1 ?
Peg3 prom inh: 85*; TROY NFkB inh: -28; LMP1 NFkB inh: 2; Shn3 3UTR inh: 5; TWEAK-Fn14 inh: 43; MITF TRPM1 inh: 81*

Results for O=C(CCl)N(c1ccccc1)C1CCS(=O)(=O)C1 (stereo not drawn) ?
Peg3 prom inh: 103*; TROY NFkB inh: 5; LMP1 NFkB inh: 12; Shn3 3UTR inh: 5; TWEAK-Fn14 inh: 53*; MITF TRPM1 inh: inconclusive

How did N#Cc1c(NC(=O)c2ccccc2Cl)n(Cc2ccccc2)c2nc3ccccc3nc12 do in these assays?
Peg3 prom inh: 44; TROY NFkB inh: 65*; LMP1 NFkB inh: 11; Shn3 3UTR inh: 7; TWEAK-Fn14 inh: 86*; MITF TRPM1 inh: 3

Results for COc1cc(-c2noc(C)c2-c2ccc(N(C)C)nc2)cc(OC)c1OC ?
Peg3 prom inh: 23; TROY NFkB inh: 7; LMP1 NFkB inh: 12; Shn3 3UTR inh: 7; TWEAK-Fn14 inh: 8; MITF TRPM1 inh: inconclusive

What do the screens show for `CCOc1ccccc1NC(=O)COC(=O)c1cccc(-c2ccc(OC(C)=O)cc2)c1`?
Peg3 prom inh: -64; TROY NFkB inh: 62*; LMP1 NFkB inh: -16; Shn3 3UTR inh: -9; TWEAK-Fn14 inh: 64*; MITF TRPM1 inh: 2

What do the screens show for `Cc1ccc(-n2nnnc2SCC(=O)NC2CCS(=O)(=O)C2)c(C)c1` (stereo not drawn)?
Peg3 prom inh: 8; TROY NFkB inh: -2; LMP1 NFkB inh: 1; Shn3 3UTR inh: 5; TWEAK-Fn14 inh: -13; MITF TRPM1 inh: -3

What do the screens show for `Cc1ccc(F)cc1CNC(=O)c1cc(COc2ccc3ncccc3c2)on1`?
Peg3 prom inh: 15; TROY NFkB inh: 46; LMP1 NFkB inh: 10; Shn3 3UTR inh: 84; TWEAK-Fn14 inh: 75*; MITF TRPM1 inh: -6

What do the screens show for `CC[C@@]1(c2ccccc2OC)C(=O)N(C(=O)OC)N1C(=O)OC`?
Peg3 prom inh: 17; TROY NFkB inh: 10; LMP1 NFkB inh: -4; Shn3 3UTR inh: -3; TWEAK-Fn14 inh: 19; MITF TRPM1 inh: 12

How did COc1cc(CC(=O)N(c2ccccc2)c2nc(C)cs2)cc(OC)c1OC do in these assays?
Peg3 prom inh: -9; TROY NFkB inh: 11; LMP1 NFkB inh: 52*; Shn3 3UTR inh: 3; TWEAK-Fn14 inh: -16; MITF TRPM1 inh: 12

Results for Cc1c(NS(=O)(=O)c2cccc(C(=O)Nc3cccc(F)c3)c2)c(=O)n(-c2ccccc2)n1C ?
Peg3 prom inh: 21; TROY NFkB inh: -22; LMP1 NFkB inh: -3; Shn3 3UTR inh: 9; TWEAK-Fn14 inh: 2; MITF TRPM1 inh: 0

How did CC(NC(=O)C(C)(C)C)C(c1cccs1)N1CCOCC1 (stereo not drawn) do in these assays?
Peg3 prom inh: -7; TROY NFkB inh: -18; LMP1 NFkB inh: -2; Shn3 3UTR inh: 3; TWEAK-Fn14 inh: -8; MITF TRPM1 inh: -5

What do the screens show for `O=C(/C=C/c1cccc([N+](=O)[O-])c1)NC(=S)Nc1ccc(CN2CCOCC2)cc1`?
Peg3 prom inh: 21; TROY NFkB inh: 20; LMP1 NFkB inh: -18; Shn3 3UTR inh: 38; TWEAK-Fn14 inh: 63*; MITF TRPM1 inh: 0

Results for Cc1ccc(C)c(N2CC(C(=O)Nc3nccs3)CC2=O)c1 (stereo not drawn) ?
Peg3 prom inh: 6; TROY NFkB inh: 0; LMP1 NFkB inh: 2; Shn3 3UTR inh: -18; TWEAK-Fn14 inh: -15; MITF TRPM1 inh: 9

Results for O=C(Nc1cccc(O)c1)c1cccc(S(=O)(=O)Nc2cccc(O)c2)c1 ?
Peg3 prom inh: 1; TROY NFkB inh: 9; LMP1 NFkB inh: 49*; Shn3 3UTR inh: -1; TWEAK-Fn14 inh: -5; MITF TRPM1 inh: 3

How did CSC[C@H]1CN(c2ccc(Br)cc2)C(=O)[C@@H]1CC(=O)Nc1ccc(Br)cc1 do in these assays?
Peg3 prom inh: 7; TROY NFkB inh: 4; LMP1 NFkB inh: 6; Shn3 3UTR inh: 6; TWEAK-Fn14 inh: -12

How did Oc1ccc(C[C@H]2CN([C@@H](Cc3ccccc3)CN3CCCC3CN3C(=S)NC[C@@H]3Cc3ccccc3)C(=S)N2CC2CCCCC2)cc1 (stereo partly drawn) do in these assays?
TROY NFkB inh: 6; TWEAK-Fn14 inh: 3

What do the screens show for `COc1ccc(NC(=O)CSc2nnc(-c3cccc(O)c3)o2)cc1`?
Peg3 prom inh: -204; TROY NFkB inh: -27; LMP1 NFkB inh: 6; Shn3 3UTR inh: -6; TWEAK-Fn14 inh: 4; MITF TRPM1 inh: -19

Results for CCC(C)[C@@H](NC(=O)OC(C)(C)C)c1nnc(S(=O)(=O)Cc2cccc(C)c2)o1 (stereo partly drawn) ?
Peg3 prom inh: 108*; TROY NFkB inh: 28; LMP1 NFkB inh: 1; Shn3 3UTR inh: 98*; TWEAK-Fn14 inh: 40; MITF TRPM1 inh: 71*

Bioassay records: PubChem BioAssay, several laboratories
